The results in this text go back to PubChem BioAssay (Tox21).

Unmarked numbers belong to inactive results. Where a call stands in place of a potency, no number is given. Calls of active or inactive are those of the source. Calls come from the whole dose curve; as a rule, active = well fitted cell-killing curve with a large enough effect in the repeat runs; inconclusive = weak or mixed curves, or effect the other way; inactive = flat fitted curve, though single readings scatter.

The experiment can be described thus: qHTS assay to identify small molecule HDAC inhibitors - cell viability counter screen (AID 1259365). Note: nearly all actives have a fitted effect of over 50% in size. The settings on record: HCT-116 viability, CellTiter-Glo ATP luminescence, 2 h; series mostly up to 92.4 µM. An excerpt:
U.S. Tox21 Program National Center for Advancing Translational Sciences [NCATS] NIH Chemical Genomics Center [NCGC] U.S. Environmental Protection Agency [EPA] National Institutes of Environmental Health Sciences [NIEHS] National Toxicology Program [NTP] U.S. Food and Drug Administration [FDA] Tox21 Assay Overview: Histone deacetylases (HDACs) are a group of epigenetic enzymes that regulate gene expression by histone deacetylation. HDACs are capable of introducing epigenetic modifications and such aberrations contribute to the onset and progression of several human diseases, thus making HDACs a popular therapeutic target. For identifying endogenous class I/II HDAC inhibitors a homogenous, luminogenic HDAC I/II cell based assay was used to measure the relative activity of class I and II HDACs from cells. Wild type HCT-116 cells were used to screen Tox21 compound libraries for identifying class I/II HDAC inhibitors.
Tox21 Assay Protocol Summary: HCT-116 cells were dispensed at 1,500 per well in 5uL of culture medium into white solid bottom 1536-well plates (Greiner Bio-One, Monroe, NC) using a Multidrop Combi (Thermo Scientific, Waltham, MA) dispenser. The assay plates were incubated at 37 C and 5% CO2 for an overnight, and then 23nL of compounds dissolved in DMSO and positive control were transferred using a Pintool station (Wako, San Diego, CA). The assay plates were incubated at 37C and 5% CO2 for 2hr. After compound treatment, 4uL of CellTiter-Glo reagent (Promega Corporation, Madison, WI) was added to each well of the assay plates using Flying Reagent Dispenser (FRD, Aurora Discovery, San Diego, CA) and incubated the assay plates at room temperature for 30min. The luminescence signal was quantified using a ViewLux plate reader (Perkin Elmer, Shelton, CT).
Background: In qHTS, concentration-response curves come from the screen itself.
As to `Cc1ncc(CO)c(C=O)c1O`, the Potency result was “inactive”. As for `C=C1C(=C/C=C2\CCC[C@]3(C)[C@@H]([C@H](C)/C=C/[C@@H](O)C4CC4)CC[C@@H]23)C[C@@H](O)C[C@@H]1O`, the Potency result was “inactive”. The same measure, in the same setting: as for `Nc1c(CC(=O)O)cccc1C(=O)c1ccc(Br)cc1`, the entry is “inactive”.

As for `CC(CSC(=O)c1ccccc1)C(=O)N1C[C@@H](Sc2ccccc2)C[C@H]1C(=O)O` (stereo not given in full), the activity change, negative = cytotoxicity is -1.25% [at 19 µM]. Consider `CCOc1ccc(N)c([N+](=O)[O-])c1`, for which the Potency entry is “inactive”.

Take `CC(C)C[C@H]1C(=O)N2CCC[C@H]2[C@]2(O)O[C@](NC(=O)[C@@H]3C=C4c5cccc6[nH]c(Br)c(c56)C[C@H]4N(C)C3)(C(C)C)C(=O)N12`: the Potency result is “inactive”. As for `O=C(O)C1(C(=O)Nc2ccc(Cl)cc2Cl)CC1`, the Potency result is “inactive”.

Take `CCCCCCCCCCCCCCCCOS(=O)(=O)O`: the Potency entry was “inactive”. Take `CN(C)CCN(Cc1ccccc1)c1ccccn1`: the Potency result is “inactive”. Turning to `COC(C)(C)CCO`, the Potency entry is “inactive”.

Take `CC1=CC[C@H](C(C)C)C=C1`: the Potency entry is “inactive”. For the molecule `CCC(=O)O[C@]1(C(=O)CCl)[C@@H](C)C[C@H]2[C@@H]3CCC4=CC(=O)C=C[C@]4(C)[C@@]3(F)[C@@H](O)C[C@@]21C`, the Potency result is “inactive”. On the same count and under the same terms, next, `CCCCCCCC/C=C\CCCCCCCC(=O)OCC`: “inactive”; `CCCn1cnc2c1c(=O)n(CCCCC(C)=O)c(=O)n2C`: “inactive”.

On to `OCCN1CCN(CCCN2c3ccccc3C=Cc3ccccc32)CC1`, for which the Potency result is “inactive”. On to `C/C=C/C=C/CO`, for which the Potency result was “inactive”. For the molecule `C/C(=C(\CCOP(=O)(O)O)SC(=O)c1ccccc1)N(C=O)Cc1cnc(C)nc1N`, the activity change, negative = cytotoxicity is 6.82% [at 8.39 µM]. Regarding `COc1cc2nc(Cl)nc(N)c2cc1OC`, the Potency entry is “inactive”. On the same count and under the same terms, next, `C[C@@H](c1ncncc1F)C(O)(Cn1cncn1)c1ccc(F)cc1F` (stereo not given in full): “inactive”. With `C=CC(=O)OCCOc1ccccc1`, the Potency entry is “inactive”. Turning to `c1ccc(CNCCNCc2ccccc2)cc1`, the Potency result is “inactive”. As for `O=C(O)c1nc(Cl)c(Cl)c(Cl)c1Cl`, the Potency result is “inactive”. As for `CCN(CC)CCOC(=O)C(c1ccccc1)C1CCCCC1` (stereo not given), the Potency result is “inactive”. For the molecule `CCCCCCCN`, the Potency entry is “inactive”. As for `Cc1ccc(C(=O)Oc2ccc(C(O)CNC(C)(C)C)cc2OC(=O)c2ccc(C)cc2)cc1` (stereo not given), the Potency result is “inactive”. Same read-out and setting: as for `CC(=O)c1cccc([N+](=O)[O-])c1`, the entry is “inactive”; as for `C=C(C)C(=O)OCCO`, “inactive”.

With `CCCOC(C(=O)OC1CCN(C)CC1)(c1ccccc1)c1ccccc1`, the Potency result is “inactive”.

Regarding `Cc1cccc(C)c1OCC(=O)N[C@@H](Cc1ccccc1)[C@@H](O)C[C@H](Cc1ccccc1)NC(=O)[C@H](C(C)C)N1CCCNC1=O`, the Potency entry was “inactive”. With `CCc1cc(C2=C(C(=O)O)N(c3ccccc3C(F)(F)F)S(=O)(=O)c3ccccc32)cc2c1OCO2`, the Potency result is “inactive”. For `CN1CCC(N(Cc2cccs2)c2ccccc2)CC1`, the Potency entry was “inactive”. On the same count and under the same terms, as for `CCCCCCCCCc1ccc(OCCOCCO)cc1`, the entry is “inactive”; as for `O=[N+]([O-])c1cccc(S(=O)(=O)O)c1`, “inactive”; as for `O=[N+]([O-])c1ccc2[nH]ncc2c1`, “inactive”.

In the case of `COC(C)OC`, the Potency result was “inactive”.

As to `CCOC(=O)C1=C[C@]2(CC)CCCN3CCc4c(n1c1ccccc41)[C@@H]32`, the Potency result was “inactive”. The same measure, in the same setting: as for `COc1cc2nc(N(C)CCCNC(=O)C3CCCO3)nc(N)c2cc1OC` (stereo not given), the entry is “inactive”; as for `C#C[C@]1(O)CC[C@H]2[C@@H]3CCc4cc(OC5CCCC5)ccc4[C@H]3CC[C@@]21C`, “inactive”; as for `CC1=CC=C(C(C)C)CC1`, “inactive”. With `O=C1[C@H]2CCCC[C@H]2C(=O)N1CCCCN1CCN(c2nsc3ccccc23)CC1`, the Potency result is “inactive”.
